Shown is part of a subset that was picked to be rich in hits.
14-3-3g Raf: modulators of 14-3-3 gamma protein binding, primary screen, biochemical, fluorescence polarization; FP, 14-3-3gamma / TMR-pS259-Raf peptide binding; 14-3-3 protein gamma (Homo sapiens), P61981; 160,000 compounds, 0.19% hits; inhibition, % at 40 µM; in the data active means inhibition above about 30%
Target sequence (P61981 whole entry, looked up): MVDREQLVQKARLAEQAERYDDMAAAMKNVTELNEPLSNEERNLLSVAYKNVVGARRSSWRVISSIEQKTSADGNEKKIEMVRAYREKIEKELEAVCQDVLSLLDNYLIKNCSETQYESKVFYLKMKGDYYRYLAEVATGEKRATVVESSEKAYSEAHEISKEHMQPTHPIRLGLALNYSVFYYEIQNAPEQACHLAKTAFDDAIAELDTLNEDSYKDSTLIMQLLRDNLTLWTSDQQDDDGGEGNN
A number is an active result.

Cc1ccc(C(C)C)c(OCC(=O)Nc2ccc(C)c(C)c2)c1 was read as 14-3-3g Raf inactive.
For CCn1c(CSc2nnc3ccccn23)nc2cc(C(=O)O)ccc21 the results were 14-3-3g Raf 139.
CCOC(=O)C1=C(C)NC2=C(C(=O)C(C(=O)OCC)C(c3ccc(OC)cc3)C2)C1c1ccc(C)cc1 (stereo unspecified) was read as 14-3-3g Raf inactive.
Screening CCOc1cc(C2c3c(-c4ccc(OC)cc4)n[nH]c3C(=O)N2c2ccc(Br)cc2)ccc1O (stereo unspecified) returned 14-3-3g Raf inactive.
`CC(=O)N1CCc2cc(S(=O)(=O)NCCC(=O)N3CCN(Cc4ccc5c(c4)OCO5)CC3)ccc21` gave 14-3-3g Raf inactive.
For CCC(C(=O)NCc1ccc(C)cc1)n1c(=O)n(-c2cccc(C(F)(F)F)c2)c(=O)c2sccc21 (stereo unspecified) the results were 14-3-3g Raf inactive.
`COc1ccc(Cl)cc1N1C(=O)CSC1c1ccc([N+](=O)[O-])cc1` (stereo unspecified) gave 14-3-3g Raf inactive.
For C=CCOc1ccc(C(Nc2ccccn2)c2ccc3cccnc3c2O)cc1 (stereo unspecified) the results were 14-3-3g Raf inactive.
For C=CCSc1nnc2c(n1)OC(c1ccc(C)cc1)Nc1ccccc1-2 (stereo unspecified) the results were 14-3-3g Raf 32.9.
O=C1CN(S(=O)(=O)c2ccc(F)cc2)CC(=O)N1CCc1ccccc1 was read as 14-3-3g Raf inactive.
For Cc1ccc(S(=O)(=O)Nc2cc(C(=O)NCCc3ccccc3)ccc2N2CCCC2)cc1 the results were 14-3-3g Raf inactive.
`O=C(c1ccc(S(=O)(=O)N2CCOCC2)cc1)N1CCN=C1SCc1ccc(C(F)(F)F)cc1` gave 14-3-3g Raf inactive.
For CCCCNc1ncc(C(C)=O)c2ccccc12 the results were 14-3-3g Raf inactive.
For COc1cc(OC)cc(C(=O)Nc2ccc3oc(-c4ccc(C)cc4)nc3c2)c1 the results were 14-3-3g Raf inactive.
Screening O=C(c1c[nH]c2ccc(S(=O)(=O)N3CCCCC3c3cccnc3)cc2c1=O)N1CCCC1 (stereo unspecified) returned 14-3-3g Raf inactive.
For Cc1ccc(Cl)cc1N1CCN(C(=O)c2cccn3c(=O)c4c(C)c(C)sc4nc23)CC1 the results were 14-3-3g Raf inactive.
For Cc1ccc2cccc(Oc3ncnc(N)c3[N+](=O)[O-])c2n1 the results were 14-3-3g Raf inactive.
`Cc1cccc(N2C(=O)c3ccc(C(=O)Oc4ccccc4)cc3C2=O)c1` gave 14-3-3g Raf inactive.
CC1=NN(C(=O)c2ccc(Cl)cc2)C(O)(c2cccc([N+](=O)[O-])c2)C1 (stereo unspecified) was read as 14-3-3g Raf inactive.
COC(=O)c1c(C)oc2ccc(NS(=O)(=O)c3ccc(Cl)c([N+](=O)[O-])c3)cc12 was read as 14-3-3g Raf inactive.
For CC1CC(C)CN(C(=O)CSc2nc3ccccc3c(=O)n2Cc2ccc(C(=O)NC3CCCCC3)cc2)C1 (stereo unspecified) the results were 14-3-3g Raf inactive.
COc1ccc(S(=O)(=O)NCCC(=O)NCc2cccs2)cc1 was read as 14-3-3g Raf inactive.
CC(C)OCCCNC(=O)c1cc(Nc2cccc(C(F)(F)F)c2)nc2ccccc12 was read as 14-3-3g Raf inactive.
For O=c1[nH]cc(NCCO)c(=O)[nH]1 the results were 14-3-3g Raf 30.6.
O=C(CSc1nc2c(sc3ccccc32)c(=O)n1CCc1ccccc1)NCC1CCCO1 (stereo unspecified) was read as 14-3-3g Raf inactive.
For CCOc1nn(-c2nc(-c3ccco3)cc(C(F)(F)F)n2)cc1[N+](=O)[O-] the results were 14-3-3g Raf inactive.
`COC(=O)Cn1c2ccccc2c2nc3ccccc3nc21` gave 14-3-3g Raf inactive.
`CC1CC(=O)N(c2ccc(N(C)Cc3ccccc3)c([N+](=O)[O-])c2)C1=O` (stereo unspecified) gave 14-3-3g Raf inactive.
Cc1cccc(Cc2c(C)nc3nc(SCC(=O)N4CCCCCC4)nn3c2C)c1 was read as 14-3-3g Raf inactive.
`CCOc1ccc2noc3c2c1C(=O)c1ccccc1-3` gave 14-3-3g Raf inactive.
`C=CCSc1nnc2c(n1)OC(c1ccccc1C)Nc1ccccc1-2` (stereo unspecified) gave 14-3-3g Raf inactive.
Screening Nc1c(C(=O)c2ccccc2)sc2nc(-c3ccccc3)cc(C(F)(F)F)c12 returned 14-3-3g Raf 60.
Screening COc1ccc(NS(=O)(=O)c2cccc(S(=O)(=O)c3ccc(Cl)cc3)c2)cc1 returned 14-3-3g Raf inactive.
For CC(C)CN1C(=O)C2C3CC4C5(C)CCCC(C)(C(=O)O)C5CCC4(C=C3C(C)C)C2C1=O (stereo unspecified) the results were 14-3-3g Raf inactive.
`O=C(CCNS(=O)(=O)c1ccc(Cl)cc1)NCc1cccnc1` gave 14-3-3g Raf inactive.
Screening COc1ccc(OC)c(C=Cc2ccc3cccc(O)c3n2)c1 returned 14-3-3g Raf inactive.
Screening CC(=O)C(CCC#N)(CCC#N)c1ccccc1 returned 14-3-3g Raf inactive.
`CC(C)C1=CC23CCC4C(C)(C(=O)O)CCCC4(C)C2CC1C1C(=O)OC(=O)C13` (stereo unspecified) gave 14-3-3g Raf 47.0.
For Cc1cc(Br)cc(C)c1N1C(=O)C2CCCCC2C1=O (stereo unspecified) the results were 14-3-3g Raf inactive.
COc1ccc(N=Cc2cc(Cc3ccccc3Cl)cc([N+](=O)[O-])c2O)cc1OC was read as 14-3-3g Raf 79.
For CC1CC(C)CN(S(=O)(=O)c2ccc(C(=O)Nc3nc4c(s3)CCCC4)cc2)C1 (stereo unspecified) the results were 14-3-3g Raf inactive.
`CCN(CCCNC(=O)c1ccc2c(c1)NC(=O)c1ccccc1N2)c1cccc(C)c1` gave 14-3-3g Raf inactive.
Cc1sc2nc(-c3ccccc3Cl)n(Cc3cccc(F)c3)c(=O)c2c1C was read as 14-3-3g Raf inactive.
Screening Cc1cccc(N=Cc2c(O)c(C(=O)Nc3ccccc3C)cc3ccccc23)c1 returned 14-3-3g Raf inactive.
For O=C(Nc1ccc2nc(-c3ccccc3)oc2c1)C12CC3CC(CC(C3)C1)C2 the results were 14-3-3g Raf inactive.
For Cc1cccc(N(CC(=O)NC2CCCCC2)S(=O)(=O)c2ccccc2)c1C the results were 14-3-3g Raf 37.6.
For CCn1c(CSc2nnc(-c3cccnc3)n2-c2ccccc2C)nc2cc(C(=O)O)ccc21 the results were 14-3-3g Raf 127.
